# An excerpt weighted towards active compounds, which were near 2.4% of everything screened.
# CHT allo act = human CHT allosteric activation | Q9GZV3 | CHT-expressing cells, membrane potential dye, choline EC20; stronger effect = higher value; LV-AA mutant CHT in HEK293 cells | B-score at 10 µM | actives 0.49% (n = 310,000) | AID 488977;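 active = initial fluorescence not abnormally high and integrated response B-score, plate-corrected, over 3 SD above library mean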
# TMEM16A act = mouse TMEM16A channel activation, primary screen | Q8BHY3 | HEK293 TMEM16A/YFP-H148Q/I152L, iodide quench fluorescence; stronger effect = lower value | B-score at 10 µM | actives 0.3% (n = 340,000);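 active = fluorescence-ratio B-score plate-corrected deviation score at least 3 library SD below zero, with starting fluorescence score within 5 deviations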;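 note: channel opened by trigger with iodide after compound preincubation; score built on the fluorescence ratio of max minus min over baseline; more negative score means more quench and so TMEM16A activation or potentiation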
# CHT inh = inhibits the human high affinity choline transporter; Q9GZV3; CHT-expressing cells, membrane potential dye, choline response; stronger effect = lower value; B-score at 10 µM; actives 0.86% (n = 310,000); AID 488975;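 active = B-score over 3 SD under the library average, and starting fluorescence ratio not unusually high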;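 note: choline stimulus applied at its EC90 after an EC20 pre-addition; B-score computed on integrated fluorescence ratio after choline addition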
# TMEM16A inh = inhibitors of mouse TMEM16A calcium-activated chloride channel | Q8BHY3 | actives 1.2% (n = 310,000) | normalized B-score (activity score, 25-100; higher = stronger inhibition) at 10 µM | HEK293 TMEM16A/YFP iodide influx fluorescence, ionomycin;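 active = ratio plate-corrected score three or more library SD toward inhibition, starting fluorescence score within five deviations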;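 note: score derived from kinetic fluorescence span divided by baseline fluorescence per well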
# CHT block conf = human CHT inhibition, confirmatory screen. shares compounds with CHT inh. CHT-expressing cells, choline membrane potential dye; LV-to-AA substituted CHT, HEK293 cells. CHT activity remaining % of control (stronger effect = lower value), % at 10 µM. actives 70% (n = 2,400). AID 493221;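 active = choline transporter activity left, mean of duplicates at 10 µM, below buffer-only control mean minus 3 SD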;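 note: depolarization triggered by choline at its EC90 following an EC20 pre-addition; 0% = hemicholinium-3 full block and 100% = buffer-only control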
# HEK293 CHT ctr = counter-screen for CHT inhibitors: effect in parental HEK293 cells | shares compounds with CHT inh | membrane potential dye, choline response; active = decrease or increase beyond buffer ±3SD | membrane potential ratio readout (active if shifted either direction beyond buffer ±3SD; no single direction) at 10 µM | actives 4% (n = 2,400) | AID 493222;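 note: parental cells lack the transporter so any hit is non-specific; ratio is peak minus trough fluorescence over baseline after EC90 choline challenge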
# * = called active by the depositor; i = inactive; / = no result given.
SMILES,CHT allo act,TMEM16A act,CHT inh,TMEM16A inh,CHT block conf,HEK293 CHT ctr
COc1ccc(-c2ccc(-c3cc(=O)oc4c(C(C)C)ccc(C)c34)cc2)cc1,/,i,/,/,/,/
C/C(CC1CC(C)(C)OC1=O)=N\NC(N)=S (stereo not given),i,i,i,i,/,/
CCN(CC)S(=O)(=O)c1ccc(C(=O)Nn2cnnc2)cc1,i,i,i,i,/,/
CC1CCC(NC(=O)c2ccc(NC(=O)CC3SC(N4CCCC4)=NC3=O)cc2)CC1 (stereo not given),i,i,-10.9*,i,11.2%*,i
CCc1cc(=O)oc2cc(C)cc(OCC(=O)NCCCN3CCOCC3)c12,i,i,i,i,/,/
Cc1cc(=O)[nH]c(SCC(=O)/C=C2\N(C)c3ccccc3C2(C)C)n1,i,i,-5.02*,i,69.1%*,i
CCCOc1ccc(-c2nc(N3CCN(CC)CC3)c3ccccc3n2)cc1,i,i,i,i,/,/
CCN(C1CCCCC1)S(=O)(=O)c1cc(C)ccc1OC,i,i,i,i,/,/
COc1ccc(Cl)cc1NC(=O)C[n+]1cccc(C)c1,i,i,-8.11*,i,39.6%*,i
COc1ccc(Cl)cc1NC(=O)CN(C)C(=O)c1cc2c(s1)CCC(C)C2 (stereo not given),i,i,i,i,/,/
COc1ccc(-c2nc(-c3ccncc3)no2)c(OC)c1,i,i,i,i,/,/
CCc1nnc(NC(=O)c2nc(S(=O)(=O)Cc3cccc(C)c3)ncc2Cl)s1,i,i,-6.1*,i,30.3%*,i
Cc1sc2ncnc(N(C)Cc3ccco3)c2c1C,i,i,-5.1*,i,i,i
c1ccc(CN2CCN(c3nc(N4CCOCC4)c4ccccc4n3)CC2)cc1,i,i,i,i,/,/
Cc1nnc(NC(=O)CSc2ccc3nnc(-c4ccccn4)n3n2)s1,i,i,i,i,/,/
CC1CCN(CCc2nc3cc(NS(=O)(=O)c4ccc(F)cc4)ccc3n2C)CC1,i,i,i,i,/,/
CC(C)Cn1c(=O)c2c(nc3n2CCCN3CCc2ccccc2)n(C)c1=O,i,i,-5.44*,25*,62.0%*,i
COc1cc(/C=C2/S/C(=N/S(=O)(=O)Cc3ccccc3)NC2=O)c([N+](=O)[O-])cc1OC,i,i,-6.29*,i,37.3%*,i
Cc1cccc(NC(=O)CN(C)S(=O)(=O)c2ccc(-c3ccc(=O)[nH]n3)s2)c1C,i,i,-6.35*,i,i,i
COCCNc1cnn(-c2ccccc2)c(=O)c1Cl,i,i,i,i,/,/
CC(/C=C1\SC(=S)N(CC(=O)O)C1=O)=C\c1ccccc1,i,i,-6.03*,i,40.4%*,i
Cn1c(C(=O)O)c(C=O)c2ccccc21,i,i,-6.68*,i,i,i
COc1ccc(C(C[N+](=O)[O-])c2c(C)[nH]n(-c3ccccc3)c2=O)cc1 (stereo not given),i,i,i,i,/,/
C=CCn1c(SCc2ccccc2C#N)nnc1-c1ccccc1O,i,i,-6.34*,i,i,i
Cc1nccn1CC1CCc2c(c3ccccc3n2C)C1=O (stereo not given),i,i,-6.66*,i,7.4%*,i
SMILES,CHT allo act,TMEM16A act,CHT inh,TMEM16A inh,CHT block conf,HEK293 CHT ctr
O=C(CSc1nnc(-c2ccco2)n1Cc1ccco1)NCc1cccs1,i,i,-5.28*,i,66.9%*,i
O=c1[nH]cnc2sc3c(c12)CCN(Cc1ccccc1)C3,i,i,i,i,/,/
Cc1cccc(N2CCN(C(=O)CCCn3c(=O)[nH]c4ccsc4c3=O)CC2C)c1 (stereo not given),i,i,-10.9*,i,18.7%*,i
O=c1c2c(C(F)(F)F)cc(C(F)(F)F)nc2[nH]n1-c1ccccc1,i,i,-6.11*,i,46.1%*,i
C=C1C(=O)C23C(O)C1CCC2C12CCCC(C)(COC(C)=O)C1C(O)C3(O)OC2 (stereo not given),/,i,/,/,/,/
CC(C)Sc1sc(C(=O)O)c(-c2ccc(Cl)cc2)c1C#N,i,i,-5.65*,i,61.4%*,i
CCNC(=O)C(C)Sc1ccc(Cl)cc1 (stereo not given),i,i,i,i,/,/
CC1CN(CCCCOc2ccc(F)cc2)CC(C)O1 (stereo not given),i,i,i,i,/,/
CC1=NN(C(=O)CSCc2ccccc2)C(O)(c2ccc(F)cc2)C1 (stereo not given),i,i,i,i,/,/
CN(Cc1ccccc1)c1nc(N)nc(Cl)c1C=O,i,i,-5.52*,i,33.5%*,i
COc1ccc(S(=O)(=O)NC(C)C(=O)NCCN2CCOCC2)cc1Cl (stereo not given),i,i,i,i,/,/
O=C(NCCCOc1cccc(CN2CCCCC2)c1)c1ccc(Cl)c(Cl)c1,i,i,-10.9*,i,22.0%*,2.45*
CC(NC(=O)COC(=O)Cc1ccc(Cl)cc1)c1ccccc1 (stereo not given),/,i,/,/,/,/
O=C(Nc1ccc(F)cc1)Nc1ccccc1NS(=O)(=O)c1cccs1,i,i,-5.27*,i,i,i
OC(CNC1Cc2ccccc2C1)c1ccccc1 (stereo not given),i,i,-5.23*,i,51.7%*,i
c1ccc2c(N3CCCCC3)nc(N3CCCCC3)nc2c1,i,i,i,i,/,/
Cc1cc(C)c2cc(C=O)c(Cl)nc2c1,i,i,-6.14*,i,i,i
Cn1c(SCC(=O)Nc2ccccc2F)nnc1C1CCCCC1,i,i,i,i,/,/
COC(=O)C1=CN(c2ccc(F)cc2)C=C(C(=O)OC)C1c1cccc([N+](=O)[O-])c1,i,i,i,i,/,/
CCOC(=O)c1oc2nc(C(C)C)c3c(c2c1N)CCC3,i,i,-5.19*,i,39.8%*,i
Cc1cc(Br)ccc1SCC(=O)NNC(=O)c1ccco1,/,i,/,/,/,/
O=C(CCCc1ccccc1)Nc1ccnn1C1CCN(Cc2ccc(Cl)cc2)CC1,i,i,i,i,/,/
COc1ccc(OCC(=O)NC(=S)Nc2ccccc2F)cc1,i,i,-5.23*,i,59.5%*,i
Nc1ccc(C2(c3ccc(N)cc3)C(=O)Nc3ccccc32)cc1,i,i,-13.7*,i,-27.5%*,8.97*
COc1ccc(S(=O)(=O)NC2CCCC2)cc1Cl,i,i,i,i,/,/

# Screening data deposited in PubChem by Johns Hopkins Ion Channel Center.
